Bioassay records (PubChem BioAssay)
Dicer processing: human Dicer pre-microRNA cleavage inhibition. Q9UPY3. cat-ELCCA pre-miR-21 Dicer processing, chemiluminescence; active compounds read high. z-score at 25 µM. 6% of 47,000 active. AID 1347074; in the data active means z-score above about 3, passing the limit was not always enough;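 further: plate controls were vehicle for no effect and no enzyme for full effect; higher signal means more uncleaved substrate so more Dicer inhibition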
Target sequence (Q9UPY3 whole entry, looked up): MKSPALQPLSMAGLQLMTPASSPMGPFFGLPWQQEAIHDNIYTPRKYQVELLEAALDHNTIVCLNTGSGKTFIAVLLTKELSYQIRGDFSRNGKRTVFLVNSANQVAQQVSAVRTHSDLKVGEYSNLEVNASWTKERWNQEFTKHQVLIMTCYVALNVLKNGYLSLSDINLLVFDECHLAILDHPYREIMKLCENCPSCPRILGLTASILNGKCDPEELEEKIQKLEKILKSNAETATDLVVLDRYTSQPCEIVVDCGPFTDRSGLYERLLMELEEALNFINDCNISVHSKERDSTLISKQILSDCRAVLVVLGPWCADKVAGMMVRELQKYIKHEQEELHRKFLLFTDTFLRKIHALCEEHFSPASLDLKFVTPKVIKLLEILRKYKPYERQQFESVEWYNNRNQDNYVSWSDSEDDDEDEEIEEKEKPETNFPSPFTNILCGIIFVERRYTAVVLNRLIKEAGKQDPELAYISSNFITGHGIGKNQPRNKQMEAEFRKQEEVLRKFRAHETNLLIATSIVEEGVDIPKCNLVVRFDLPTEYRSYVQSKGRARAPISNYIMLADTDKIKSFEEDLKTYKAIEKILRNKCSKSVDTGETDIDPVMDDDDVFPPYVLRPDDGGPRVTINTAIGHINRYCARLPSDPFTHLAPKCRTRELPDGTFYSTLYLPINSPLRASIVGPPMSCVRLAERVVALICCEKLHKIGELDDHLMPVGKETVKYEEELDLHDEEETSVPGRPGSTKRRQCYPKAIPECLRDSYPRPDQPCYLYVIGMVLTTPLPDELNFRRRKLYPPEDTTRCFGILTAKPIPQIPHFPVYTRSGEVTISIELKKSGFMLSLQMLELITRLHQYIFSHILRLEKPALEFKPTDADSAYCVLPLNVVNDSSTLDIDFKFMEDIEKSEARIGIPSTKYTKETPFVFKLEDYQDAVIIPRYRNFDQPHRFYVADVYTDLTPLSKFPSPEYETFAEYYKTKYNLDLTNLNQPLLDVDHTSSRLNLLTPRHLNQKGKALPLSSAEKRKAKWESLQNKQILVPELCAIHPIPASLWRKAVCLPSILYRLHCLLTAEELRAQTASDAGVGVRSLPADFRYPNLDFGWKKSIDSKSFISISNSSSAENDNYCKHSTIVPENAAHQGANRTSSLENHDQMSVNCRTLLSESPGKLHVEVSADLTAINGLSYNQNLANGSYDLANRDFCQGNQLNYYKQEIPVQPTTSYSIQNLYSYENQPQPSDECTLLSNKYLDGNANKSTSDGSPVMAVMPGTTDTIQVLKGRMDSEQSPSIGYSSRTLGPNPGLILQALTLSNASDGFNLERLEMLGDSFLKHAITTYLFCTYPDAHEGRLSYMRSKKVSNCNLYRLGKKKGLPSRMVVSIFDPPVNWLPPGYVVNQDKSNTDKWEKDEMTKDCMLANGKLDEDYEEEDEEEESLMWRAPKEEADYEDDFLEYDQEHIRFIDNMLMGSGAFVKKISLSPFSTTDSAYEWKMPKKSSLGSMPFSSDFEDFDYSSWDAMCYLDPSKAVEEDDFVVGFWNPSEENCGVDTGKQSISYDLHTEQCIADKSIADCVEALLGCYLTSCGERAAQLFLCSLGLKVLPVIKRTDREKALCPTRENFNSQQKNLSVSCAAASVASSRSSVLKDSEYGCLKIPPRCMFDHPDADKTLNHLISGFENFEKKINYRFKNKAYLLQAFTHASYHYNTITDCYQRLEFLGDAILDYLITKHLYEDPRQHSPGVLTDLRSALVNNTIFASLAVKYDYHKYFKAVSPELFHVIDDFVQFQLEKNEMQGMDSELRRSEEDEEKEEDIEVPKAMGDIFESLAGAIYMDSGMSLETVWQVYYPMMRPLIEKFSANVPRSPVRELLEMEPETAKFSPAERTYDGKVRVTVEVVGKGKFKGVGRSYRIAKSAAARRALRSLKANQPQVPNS
* marks the source's active call; other numbers are inactive results. Shown is part of a subset that was picked to be rich in hits.

SMILES	Dicer processing
Cn1nc(CC(=O)Nc2nnc(SCCC(=O)Nc3ccccc3)s2)c2ccccc2c1=O	-0.28
O=C(NCC1CCCO1)c1cc2n(n1)C(C(F)(F)F)CC(c1ccc(Br)cc1)N2 (stereo unspecified)	3.71*
O=c1[nH]c(SCc2ccc(Cl)cc2Cl)nc2ccccc12	3.7*
CCOC(=O)C1=CS/C(=C2/C(=S)C(C)(C)Nc3c(OCC)cccc32)S1	3.67*
COc1ccc(-c2cn3cccc(OCc4ccc(Cl)c(Cl)c4)c3n2)cc1	-1.15
COc1cccc(NC2SC(=O)N(c3ccccc3)C2=O)c1 (stereo unspecified)	49.2*
COc1ccc(N2C(=O)C3C(c4ccccc4)OC4(C(=O)c5ccccc5C4=O)C3C2=O)cc1OC (stereo unspecified)	-0.1
CS(=O)(=O)/C(C#N)=C/c1c(-c2ccccc2)nc2n1CCS2	1.54
Cc1c(O)nc(SCC(=O)N2CCc3ccccc32)n(-c2ccccc2)c1=O	0.01
Cc1ccccc1C1CC(=O)c2cnc3c(-c4ccccc4)c(C)nn3c2C1 (stereo unspecified)	-1.03
CC1CN(c2nc3ccccc3nc2SCC(=O)NC2CCCCC2)CC(C)O1 (stereo unspecified)	1.73
CC1CCc2c(sc3nnn(CC(=O)Nc4ccc(Br)cc4)c(=O)c23)C1 (stereo unspecified)	-1.05
Cc1ccc(/C(O)=C2\C(=O)C(=O)N(CCN3CCOCC3)C2c2cccnc2)cc1 (stereo unspecified)	0.8
CN(C)c1scc(-c2ccccc2)c1C#N	15*
CC12N=NCC1C(=O)N(c1cccc(Cl)c1)C2=O (stereo unspecified)	0.44
COc1ccc(CN2C(=O)c3oc4ccc(C)cc4c(=O)c3C2c2ccc(O)c(OC)c2)cc1 (stereo unspecified)	-0.31
CCOC(=O)c1cnn(-c2ccccc2)c1NC(=O)CN1CCN(C)CC1	-1.19
CCOc1cc(O)c(-c2n[nH]c(C)c2Oc2ccccc2)cc1CC	2.44
N#CCCCN(Cc1ccccc1)Cc1ccccc1	-0.07
Cc1ccc(S(=O)(=O)N2CCN(Cc3ccc4c(c3)OCO4)CC2)cc1	7.36*
COc1ccc(-c2c(N)n(-c3ccccc3)c(=O)c3cc([N+](=O)[O-])ccc23)cc1OC	3.43*
CCOc1ccccc1Oc1coc2cc(O)ccc2c1=O	3.31*
Cc1nc2c(cnn2-c2ccccc2)c(=O)n1/N=C/c1ccc(Cl)cc1	3.18*
Cc1csc2ncnc(Sc3ccccc3NC(=O)c3cc(Cl)cc(Cl)c3)c12	-4.47
O=C(Cc1nc(O)cs1)c1ccccc1	-1.26
SMILES	Dicer processing
COc1ccccc1NC(=O)NC(N)=O	1.63
CN(C)c1ccc(C(=O)CC2(O)C(=O)N(Cc3ccc(Cl)cc3)c3ccccc32)cc1 (stereo unspecified)	-1.67
CSC1=C(C#N)C(c2ccccc2Cl)CC(=O)N1 (stereo unspecified)	-0.03
O=C(CCCOc1ccccc1)NC1CCSC1=O (stereo unspecified)	0.4
Cc1ccc(NC(=S)C(C#N)C(N)=O)cc1Cl (stereo unspecified)	1.93
FC(F)(F)c1cc(/C=C/c2noc(C(F)(F)F)n2)cc(C(F)(F)F)c1	0.29
COc1ccc(OC)c(NC(=O)C(=O)NN)c1	-1.36
COC(=O)C1=C(C)NC2=C(C(=O)c3ccccc32)C1c1ccc(-c2ccc(Cl)cc2)o1 (stereo unspecified)	3.62*
CSc1scc(-c2cccc(Cl)c2)c1C#N	-0.55
CCCCCc1c(O)nc(SCCN(C)C)[nH]c1=O	1.21
Nc1nccc(-c2cccc(Cl)c2F)n1	0.66
CCCCNc1c([N+](=O)[O-])c(=O)sc2ccccc12	6.99*
CCCCOC(=O)c1sc2scc(C)c2c1C	-0.84
CC1=C(C(=O)OC2CCCCC2)C(c2ccc(N(C)C)cc2)C2=C(CC(C)(C)CC2=O)N1 (stereo unspecified)	0.27
CC(C)Cc1ccc(C(C)C(=O)O/N=C(\N)c2ccc(C(F)(F)F)cc2)cc1 (stereo unspecified)	3.19*
Cc1cc(C)c2c(c1)-c1cc(C)nn1C(c1ccccc1O)N2 (stereo unspecified)	-0.3
CN(C(=O)CSc1nc(-c2ccco2)cc(C(F)(F)F)n1)c1ccccc1	-0.46
CC1(C)CC(=O)C2=C(C1)N1C(=C(C#N)C2c2ccccc2F)N=C(N)c2ccccc21 (stereo unspecified)	3.19*
Cc1onc(-c2c(Cl)cccc2Cl)c1C(=O)N1CC2(C)CC1CC(C)(C)C2 (stereo unspecified)	-0.19
CN1C(=O)C(O)(CC(=O)c2ccc3c(c2)CCCC3)c2ccccc21 (stereo unspecified)	3.3*
COc1ccccc1Nc1nc(-c2sc(N)nc2C)cs1	-3.3
Cn1c(=O)c2c(nc(-n3ccnc3)n2Cc2ccc(F)cc2)n(C)c1=O	1.42
O=C(c1ccccc1I)n1ccc2ccccc21	-0.81
Cc1ccccc1CN1C(=O)C(O)(CC(=O)c2cccs2)c2cc(Cl)ccc21 (stereo unspecified)	5.34*
CCOC(=O)c1cnc(-c2cccs2)nc1NNC(=O)c1ccc(Cl)cc1	-0.55
SMILES	Dicer processing
Cc1ccnc(-n2c(=S)[nH]c3sc(C)c(C)c3c2=O)c1	0.49
CC1(C)CC(=O)C2=C(C1)Nc1cc3c(cc1C2c1ccc(Cl)cc1)OCO3 (stereo unspecified)	2.53
Cc1noc(N2C(=O)C3C4C=CC(C4)C3C2=O)c1C (stereo unspecified)	-0.05
Cc1cc(C)nc(SCC(=O)N2c3ccccc3CCc3ccccc32)n1	1.65
Clc1ccc(Nc2cc(-c3ccccc3)nc3ncnn23)cc1	-0.01
Cc1ccc(-c2n[nH]c(=O)c3ccccc23)cc1S(N)(=O)=O	-0.34
CC(C)(C)OC(=O)C(C)(C)ONC(=O)Nc1ccc(Cl)cc1Cl	-1.29
CCOc1cc(C2c3c(oc4ccc(C)cc4c3=O)C(=O)N2Cc2ccc3c(c2)OCO3)ccc1O (stereo unspecified)	0.86
CC(C)CNC(=S)NCc1ccco1	-0.57
Cc1ccc(Nc2nc(-c3ccc(O)c(O)c3)cs2)nc1	2.11
CCOC(=O)/C(=N\Nc1cccc(C(F)(F)F)c1)c1csc(N)n1	1.36
COC(=O)/C=C1/NCC(OC(=O)c2ccc(C(C)(C)C)cc2)CNC1=O (stereo unspecified)	4.36*
CC(=O)c1sc2nc(C)cc(C)c2c1N	-1.58
COc1ccc(OC)c(NC(=O)C(=O)NCC2CCCO2)c1 (stereo unspecified)	-1.73
Cc1csc(C(=O)O/N=C/c2ccc(Cl)cc2Cl)c1	0.04
O=C(N/N=C1/CCCc2occc21)c1ccc([N+](=O)[O-])cc1	0.39
COc1ccc2c(=O)c(-c3ccc(Cl)cc3)c(C(F)(F)F)oc2c1	-0.51
CCOc1cc(-c2cc(=O)c3ccccc3o2)ccc1O	-0.81
Cc1ccc(C(=O)Nc2cnc3sc(C(C)C)nn3c2=O)cc1	-0.49
CCc1oc(C(=O)O)cc1CN(CC)CC	1.6
CC(=O)N1N=C(c2c(-c3c(Cl)cccc3Cl)noc2C)OC1c1ccc([N+](=O)[O-])s1 (stereo unspecified)	-5.69
O=C(CSc1nc(-c2cccs2)cc(C(F)(F)F)n1)NC1CCCC1	1.26
COc1ccccc1NC(=S)NNC(=S)NC1CC2C=CC1C2 (stereo unspecified)	-0.14
